From PubChem BioAssay (NCATS)
Records with an inconclusive call do not appear. Active and inactive are the calls of the source. Calls follow the shape of the full dose curve.

Key:
[1] = Primary qHTS for inhibitors of SARS-S pseudo-typed particle cell entry (AID 1479145); also: nearly all actives have a fitted effect of over 45% in size; also: potency is read from the fitted curve at half-maximal effect
[2] = Primary qHTS for Huh7 cytotoxicity: counterscreen for inhibitors of MERS-S pseudotyped particle cell entry (AID 1479147)
[3] = Primary qHTS for inhibitors of MERS-S pseudo-typed particle cell entry (AID 1479149); also: nearly all actives have a fitted effect of over 60% in size
[4] = Primary qHTS for Vero E6 cytotoxicity: counterscreen for inhibitors of SARS-S pseudo-typed particle cell entry (AID 1479150)

Measured: Potency

O=C(O)CCC(=O)O
inactive: all assays above

CCn1nc(C(=O)O)c(=O)c2cc3c(cc21)OCO3
inactive: all assays above

Clc1ccc2nsnc2c1NC1=NCCN1
inactive: all assays above

CC(=O)N=c1sc(S(N)(=O)=O)nn1C
inactive: all assays above

O=C(N[C@H](CO)[C@H](O)c1ccc([N+](=O)[O-])cc1)C(Cl)Cl
inactive: all assays above

CC(=O)Nc1ccccc1
inactive: all assays above

C#C[C@]1(O)CC[C@H]2[C@@H]3CCc4cc(OC5CCCC5)ccc4[C@H]3CC[C@@]21C
inactive: all assays above

O=C(O)CCCCCCCC(=O)O
inactive: all assays above

NS(=O)(=O)c1ccc(Cl)c(S(N)(=O)=O)c1
inactive: all assays above

Oc1cccc(O)c1
inactive: all assays above

CC(CN(C)C)C(C)(O)Cc1ccc(Cl)cc1 (centres undefined)
inactive: all assays above

Cc1oc(=O)oc1COC(=O)[C@@H]1N2C(=O)[C@@H](NC(=O)[C@H](N)c3ccccc3)[C@H]2SC1(C)C
inactive: all assays above

CCCCCCCCCCC[C@@H](C[C@@H]1OC(=O)[C@H]1CCCCCC)OC(=O)[C@H](CC(C)C)NC=O
inactive: all assays above

C[C@@H]1C[C@H]2[C@@H]3C[C@H](F)C4=CC(=O)C=C[C@]4(C)[C@@]3(F)[C@@H](O)C[C@]2(C)[C@@]1(O)C(=O)CO
inactive: all assays above

CCC(=O)c1c(O)cc(O)cc1O
inactive: all assays above

Cc1ccccc1C(=O)N1CC/C(=N\OS(=O)(=O)O)c2ccc(Cl)cc21
inactive: all assays above

OC[C@H]1O[C@H](O[C@]2(CCl)O[C@H](CCl)[C@@H](O)[C@@H]2O)[C@H](O)[C@@H](O)[C@H]1Cl
inactive: all assays above

O=c1[nH]c(=O)n([C@H]2CCCO2)cc1F
inactive: all assays above

CC(C)CN(C[C@@H](O)[C@H](Cc1ccccc1)NC(=O)O[C@H]1CO[C@H]2OCC[C@H]21)S(=O)(=O)c1ccc(N)cc1
inactive: all assays above

Cn1c(=O)c2[nH]c(Br)nc2n(C)c1=O
inactive: all assays above

OCCc1ccccc1
inactive: all assays above

COc1ccc(O)cc1
inactive: all assays above

Cc1ccccc1N1CCN(CCc2nnc3n2CCCC3)CC1
inactive: all assays above

CC(=O)OC(C)C[N+](C)(C)C (centres undefined)
inactive: all assays above

Cc1ncc(CO)c(CO)c1O
inactive: all assays above

C/C(=N\O)[C@@H](C)NCC(C)(C)CN[C@H](C)/C(C)=N/O
inactive: all assays above

CCCCCCCCCCCCCCCCOP(=O)([O-])OCC[N+](C)(C)C
active: [1] 14.1 µM
inactive: all other assays above

Cc1c(F)c(N2CCNC(C)C2)cc2c1c(=O)c(C(=O)O)cn2C1CC1 (centres undefined)
inactive: all assays above

CCOC(=O)Oc1ccc(CCNC(=O)[C@H](CCSC)NC(C)=O)cc1OC(=O)OCC
inactive: all assays above

O=C(Oc1ccccc1C(=O)O)c1ccccc1O
inactive: all assays above

NNC(=O)c1ccncc1
inactive: all assays above

CC(C)NCC(O)c1ccc(NS(C)(=O)=O)cc1 (centres undefined)
inactive: all assays above

C[C@]12CCC(=O)C=C1CC[C@@H]1[C@@H]2[C@@H](O)C[C@@]2(C)[C@H]1CC[C@]2(O)C(=O)COC(=O)CCC(=O)O
inactive: all assays above

CN(CC1(C)CCCO1)S(=O)(=O)c1ccc(Cl)c(S(N)(=O)=O)c1 (centres undefined)
inactive: all assays above

CCOc1cc(CC(=O)N[C@@H](CC(C)C)c2ccccc2N2CCCCC2)ccc1C(=O)O
inactive: all assays above

CN(C)CCOC(=O)C(c1ccccc1)C1(O)CCCC1 (centres undefined)
inactive: all assays above
